# Results from PubChem BioAssay (Tox21).
# Inconclusive results are not listed. Entries that show only a call come without a potency. Active and inactive are the calls of the source. The call rests on the fitted dose curve; in most records, active means well fitted cell-killing curve with a large enough effect in the repeat runs; inconclusive means weak or mixed curves, or effect the other way; inactive means no such curve, though single readings can be large or run the other way.
# Experiment: qHTS assay for small molecule activators of the heat shock response signaling pathway - cell viability counter screen (AID 743209); further: nearly all actives have a fitted effect of over 50% in size
# Conditions: HSE-bla HeLa viability, CellTiter-Glo luminescence, 5 h; series mostly up to 62.6 µM
# Excerpt: U.S. Tox21 Program National Center for Advancing Translational Sciences [NCATS] NIH Chemical Genomics Center [NCGC] U.S. Environmental Protection Agency [EPA] National Institutes of Environmental Health Sciences [NIEHS] National Toxicology Program [NTP] U.S. Food and Drug Administration [FDA] Tox21 Assay Overview: Various chemicals, environmental and physiological stress conditions may lead to the activation of heat shock response/ unfolded protein response (HSR/UPR). There are three heat shock transcription factors (HSFs) (HSF-1, -2, and -4) mediating transcriptional regulation of the human HSR. To identify the compounds that activate HSR signaling, HSE-bla HeLa cell line (Invitrogen, Carlsbad, CA, USA) containing a beta-lactamase reporter gene under the control of the heat shock response elements was used to screen Tox21 10K compound library. The cytotoxicity of the Tox21 compound library against the HSE-bla HeLa cell line was tested in parallel by measuring the cell viability using CellTiter-Glo assay (Promega, Madison, WI) in the same wells.
# Tox21 Assay Protocol Summary: The CellSensor HSE-bla HeLa cells (Invitrogen, Carlsbad, CA, USA) were dispensed at 1500 cells/6uL/well into 1536-well black wall/clear bottom plates using a Multidrop combi (Thermo Fisher Scientific, Waltham, MA) dispenser. After the assay plates were incubated at 37 C and 5% CO2 overnight, 23 nL of compounds dissolved in DMSO, positive controls or DMSO only was transferred to the assay plate by a Pintool station (Kalypsys, San Diego, CA). The plates were incubated at 37 C for 5 h. After 1 uL of LiveBLAzerTM B/G FRET substrate was added using a Flying Reagent Dispenser (FRD, Beckman Coulter, Indianapolis, IN, USA), the plates were incubated at room temperature for 2.5 h, and fluorescence intensity was measured by an Envision plate reader (PerkinElmer, Shelton, CT). For cell viability readout that measures cytotoxicity, 3 ul/well of CellTiter-Glo reagent was added into the assay plates using a FRD. After 30 min incubation at room temperature, the luminescence intensity in the plates was measured using a ViewLux (PerkinElmer) plate reader.
row,SMILES,Potency
1,Brc1ccc(Oc2ccc(Br)cc2)cc1,inactive
2,NC(=O)c1ncn([C@@H]2O[C@H](CO)[C@@H](O)[C@H]2O)n1,inactive
3,C=C1C[C@]23C[C@@]1(O)CC[C@H]2[C@@]12C=C[C@H](O)[C@@](C)(C(=O)O1)[C@H]2[C@@H]3C(=O)O,inactive
4,Nc1cccc(N)n1,inactive
5,CCCOCC(C)O (stereo not given),inactive
6,c1cnc2c(c1)ccc1cccnc12,inactive
7,C=CC(=O)NCOCCCC,inactive
8,Nc1nc(N)c2nc(-c3ccccc3)c(N)nc2n1,inactive
9,CC(COCC(C)OC(=O)c1ccccc1)OC(=O)c1ccccc1 (stereo not given),inactive
10,Cc1ccc(C(C)C)cc1,inactive
11,O=c1c(O)c(-c2ccc(O)c(O)c2)oc2cc(O)cc(O)c12,inactive
12,Cc1ccccc1C=O,inactive
13,O=C1C(N(CO)C(=O)NCO)N(CO)C(=O)N1CO (stereo not given),inactive
14,CCCCCCCCC(=O)O,inactive
15,C[n+]1ccn(CCO)c1,inactive
16,O=C(Cl)c1ccc(C(=O)Cl)cc1,inactive
17,OC1CCCCC1,inactive
18,CCCN(CCC)C(=O)SCC,inactive
19,COc1ccc2cc3[n+](cc2c1OC)CCc1cc2c(cc1-3)OCO2,inactive
20,C[Si](C)(C)N[Si](C)(C)C,inactive

row,SMILES,Potency
1,O=[N+]([O-])c1cc(C(F)(F)F)ccc1Cl,inactive
2,O=C(c1ccccc1)c1ccc(O)c(O)c1O,inactive
3,CC1(C)C(=O)N(Cl)C(=O)N1Cl,inactive
4,NC1CCCCC1N (stereo not given),inactive
5,CC1=CC(=O)CC(C)(C)C1,inactive
6,CC(C)(C)NC[C@H](O)COc1nsnc1N1CCOCC1,inactive
7,Cc1ccc(Cl)cc1,inactive
8,O=C(O)C1=NN(c2ccc(S(=O)(=O)O)cc2)C(=O)C1,inactive
9,CCOC(=O)CC(=O)OCC,inactive
10,N#CCC(=O)O,inactive
11,O=C1CCCCCCCCCCC1,inactive
12,OCC(CO)(CO)CO,inactive
13,Cc1ncc(CO)c(CO)c1O,inactive
14,Cc1ccccc1Cl,inactive
15,C=C(CC(=O)O)C(=O)O,inactive
16,CN1Cc2c(N)cccc2C(c2ccccc2)C1 (stereo not given),inactive
17,C1CCCNCC1,inactive
18,CCCCCCCCCCCCCC(=O)O,inactive
19,OC[C@H]1O[C@@H](Oc2ccc(O)cc2)[C@H](O)[C@@H](O)[C@@H]1O,inactive
20,CCCCCCCCO,inactive
